# PubChem BioAssay AID602270 (The Scripps Research Institute Molecular Screening Center, 2012)
# Some of the results follow. A number with no mark means an inactive call. Calls of active or inactive are those of the source. Cut-off read from the data, not from the text of the source: active = activation above about 4%; inactive = the rest.
# System: Methionine sulfoxide reductase A (Bos taurus)
# Experiment: bovine MsrA activators, retest, confirmation, biochemical, absorbance, HTS (AID 602270);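 note: enzyme coupled to thioredoxin and thioredoxin reductase with NADPH; 0% = vehicle wells and 100% = reference activator wells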
# Settings: purified bovine MsrA, absorbance read-out; at 10.6 µM; stronger effect = higher value
row,Structure (SMILES),activation
1,CC(C)(C)C(=O)CCN1C(=O)C2(OCCO2)c2ccccc21,-4.67%
2,COc1cc(NC(=O)COC(=O)c2ccc([N+](=O)[O-])s2)cc(OC)c1OC,4.75% (active)
3,CN(C)S(=O)(=O)c1ccc(NC(=O)COC(=O)c2n[nH]c3ccccc23)cc1,1.95%
4,Cc1ccc(COC(=O)CN2C(=O)NC3(CCCC3)C2=O)cc1,-1.66%
5,O=C(OCC(=O)N1CCN(c2ccccc2)CC1)c1ccc([N+](=O)[O-])s1,3.98% (active)
6,O=C1C(Sc2cccc(F)c2)=C[C@@]2(O)CC[C@@H](O)[C@]1(Sc1cccc(F)c1)[C@H]2O,-4.14%
7,O=C(CSc1n[nH]c(-c2cccs2)n1)N1CCCCC1,-1.33%
8,CCOc1ccccc1OCCCNCc1ccccc1,-4.03%
9,CCc1ccc(NC(=O)CSc2nnc(-c3cnccn3)n2Cc2ccco2)cc1,-1.98%
10,Cc1ccc(S(=O)(=O)n2nc(OC(=O)C(C)(C)C)cc2N)cc1,-1.8%
11,O=C(c1ccco1)N1CCN(Cc2cccc(C(F)(F)F)c2)CC1,-0.28%
12,CCCN(CC(=O)Nc1ccccc1C)C(=O)c1ccc2[nH]c3c(c2c1)CC(C)CC3 (centres undefined),2.07%
13,O=C(O)Cc1ccc(NC(=O)C2CCCCC2C(=O)O)cc1 (centres undefined),-1.24%
14,COc1ccc(Cl)cc1NS(=O)(=O)c1cccc(C(=O)NCC2CCCO2)c1 (centres undefined),2.13%
15,S=c1[nH]nc(NCCc2ccccc2)s1,7.45% (active)
16,O=C(O)c1ccccc1-c1ccccc1C(=O)Nc1cccc2ccccc12,-1.68%
17,O=C(O)C1CCCCC1C(=O)Nc1ccc(Cl)cc1 (centres undefined),-0.71%
18,CCN(CC(=O)Nc1ccccc1OC)C(=O)CC1CC2CCC1C2 (centres undefined),0.76%
19,CC1=NNC(=O)C1CCC(=O)N/N=C(\C)c1ccc(Cl)cc1 (centres undefined),-3.34%
20,Cn1nnnc1SCC(=O)N1CCN(Cc2ccccc2)CC1,-1.94%
21,CCOc1cccc(-n2nnnc2-c2ccc(OC)cc2)c1,-1.06%
22,O=C(NCc1ccccc1)C1c2ccccc2OCC(=O)N1C1CC1 (centres undefined),1.81%
23,CCCCNC(=O)OC(C)CNC(=O)OC (centres undefined),-2.15%
24,COc1ccccc1-n1cn[nH]c1=S,-0.06%
